Bioassay records from PubChem BioAssay.
Most compounds without a hit are left out; they make up all but 3.3% or so of the library.
NOD2 RIPK2 PPI: NOD2-RIPK2 protein interaction inhibition | O43353 | CHO BLA complementation NOD2-RIPK2, CCF4 ratio | inhibition, % at 4.98 µM | 0.38% of 360,000 active | AID 624267; in the data active means inhibition above about 21%;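 further: 0% = vehicle only and 100% = reference blocker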
TLR4 MyD88 comp: blocks binding of human TLR4 to MyD88; O00206+Q99836; 0.18% of 200,000 active; HeLa CL3-4 TLR4/MyD88 BLA complementation, FRET ratio; inhibition, % at 8.4 µM; AID 861; in the data active means inhibition above about 25%;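 further: 0% = vehicle and 100% = reference inhibitor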
TLR9-MyD88 inh: TLR9-MyD88 interaction inhibition; Q9NR96+Q99836; CHO BLA complementation TLR9-MyD88, CCF4 FRET ratio; inhibition, % at 4.98 µM; 0.21% of 340,000 active; AID 504734;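 active means inhibition above the mean over all tested compounds plus 3 SD, cut at about 21% in these data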;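 further: 0% = DMSO only wells and 100% = clavulanate BLA inhibitor control wells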
rCAG binder: binds r(CAG) RNA repeats | r(CAG) RNA repeat, TO-PRO-1 dye displacement fluorescence | inhibition, % at 3 µM | 1.3% of 370,000 active;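 active means inhibition above the plate cutoff, the mean of all test compounds on that plate plus 3 SD, cut at about 35% in these data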;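 further: 0% = DMSO alone and 100% = 100 µM mitoxantrone as full dye displacement; higher means more dye released from RNA so lower well fluorescence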
PRMT1 inh: inhibitors of human PRMT1. Q99873. recombinant PRMT1, activity-based probe fluorescence polarization. inhibition, % at 2.79 µM. 1.3% of 370,000 active. AID 652257;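 active means inhibition above about 21% made by adding two undisclosed values, limit read from the data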
ABHD5 PLIN5 PPI: inhibitors of human ABHD5-perilipin-5 interaction; AID 602281; Q00G26+Q8WTS1; 0.78% of 360,000 active; Split G. princeps luciferase complementation, luminescence, 4 h; inhibition, % at 4 µM;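 active means inhibition above the mean inhibition across every tested compound plus 3 SD, cut at about 22% in these data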;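 further: 0% = DMSO only wells and the 100% control is not disclosed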
Target sequence (Q00G26 whole entry, looked up): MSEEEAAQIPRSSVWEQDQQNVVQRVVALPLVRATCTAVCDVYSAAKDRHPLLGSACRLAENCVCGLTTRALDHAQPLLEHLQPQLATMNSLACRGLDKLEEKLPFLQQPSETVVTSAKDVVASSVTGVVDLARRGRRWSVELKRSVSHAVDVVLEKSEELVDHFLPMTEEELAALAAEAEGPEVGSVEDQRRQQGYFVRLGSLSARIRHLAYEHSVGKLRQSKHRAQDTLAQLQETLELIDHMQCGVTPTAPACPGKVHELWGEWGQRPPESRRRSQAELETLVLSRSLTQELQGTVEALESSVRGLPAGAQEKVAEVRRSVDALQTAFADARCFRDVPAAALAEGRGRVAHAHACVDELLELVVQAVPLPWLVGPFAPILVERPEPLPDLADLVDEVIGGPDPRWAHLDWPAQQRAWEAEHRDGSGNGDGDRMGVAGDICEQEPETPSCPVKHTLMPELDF
Target sequence (Q8WTS1 whole entry, looked up): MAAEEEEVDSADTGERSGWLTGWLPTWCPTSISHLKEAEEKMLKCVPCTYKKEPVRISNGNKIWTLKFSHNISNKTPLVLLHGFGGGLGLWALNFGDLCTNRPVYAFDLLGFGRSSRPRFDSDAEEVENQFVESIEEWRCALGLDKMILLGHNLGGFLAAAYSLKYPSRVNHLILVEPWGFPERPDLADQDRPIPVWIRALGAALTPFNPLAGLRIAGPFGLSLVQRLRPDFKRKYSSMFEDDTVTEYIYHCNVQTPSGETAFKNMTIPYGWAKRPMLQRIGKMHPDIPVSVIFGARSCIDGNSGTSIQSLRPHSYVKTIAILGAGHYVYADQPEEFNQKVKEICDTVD
TLR9-MyD88 conf: TLR9-MyD88 interaction inhibition, confirmation | shares compounds with TLR9-MyD88 inh | CHO TLR9/MyD88 BLA complementation, CCF4 FRET ratio | inhibition, % at 4.98 µM | 51% of 680 active | AID 540250;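 active means mean inhibition across three repeats above about 21% taken from the earlier screen, limit read from the data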;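 further: blue over green emission ratio reports constitutive TLR9 MyD88 association via BLA complementation; 0% = DMSO vehicle wells and 100% = clavulanate BLA inhibitor wells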
BLA counter-1: counter-screen for TLR9-MyD88 inhibitors: non-selective beta-lactamase inhibitors. CHO-BLA cells, CCF4 FRET ratio, BLA reporter. 7% of 680 active. inhibition, % at 4.98 µM. shares compounds with TLR9-MyD88 inh;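 active means mean inhibition above a 50% cutoff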;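 further: counterscreen of TLR9-MyD88 hits on CMV-driven BLA in CHO-K1 cells; 0% = DMSO alone and 100% = clavulanate blocking BLA; higher means less blue over green ratio so more BLA blockade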
TLR9 CHO tox: counter-screen for TLR9-MyD88 inhibitors: cytotoxicity in CHO cells. 39% of 680 active. shares compounds with TLR9-MyD88 inh. luminescence. inhibition, % at 4.98 µM; in the data active means inhibition above about 11%
ABHD5 PLIN5 conf: confirmation of human ABHD5-PLIN5 interaction inhibitors. 67% of 2,200 active. AID 651612. shares compounds with ABHD5 PLIN5 PPI. biochemical ABHD5-PLIN5 interaction, luminescence. inhibition, % at 4 µM; in the data active means inhibition above about 23%;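 further: 0% = DMSO vehicle wells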
HNF4 split-luc: active in HNF4 split-luciferase counter-screen for ABHD5-PLIN5 inhibitors; 77% of 2,200 active; inhibition, % at 4 µM; shares compounds with ABHD5 PLIN5 PPI; HNF4 dimerization, luminescence, biochemical;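 active means mean inhibition across replicate wells exceeding the computed hit threshold, cut at about 13% in these data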;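 further: light from luciferase halves that rejoin when HNF4 fusion proteins dimerize; 0% = DMSO only wells and the 100% control is not given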
NOD2-RIPK2 conf: confirmation of human NOD2-RIPK2 interaction inhibitors. shares compounds with NOD2 RIPK2 PPI. CHO cells, NOD2-RIPK2 BLA complementation, CCF4 FRET. inhibition, % at 4.98 µM. 70% of 1,200 active;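 active means mean inhibition across replicates above a set limit taken from the earlier primary screen, cut at about 21% in these data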;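 further: 0% = DMSO-only wells and the high end = clavulanate BLA-blocked wells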
BLA counter-2: NOD2-RIPK2 counterscreen BLA reporter activity. inhibition, % at 4.98 µM. shares compounds with NOD2 RIPK2 PPI. CHO BLA reporter, CCF4 FRET ratio. 57% of 1,200 active;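 active means mean inhibition above the low-control mean inhibition plus three low-control SD, cut at about 11% in these data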;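 further: 0% = DMSO only wells and 100% = clavulanate high control wells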
Starred values were filed as active, the others as inactive; / = no result given; ! = a repeat was not active.

SMILES	NOD2 RIPK2 PPI	TLR4 MyD88 comp	TLR9-MyD88 inh	rCAG binder	PRMT1 inh	ABHD5 PLIN5 PPI	TLR9-MyD88 conf	BLA counter-1	TLR9 CHO tox	NOD2-RIPK2 conf	BLA counter-2	others
CN(C)CCCN(C(=O)CCc1ccccc1)c1nc2ccc(Br)cc2s1	9	-7	4	2	6	39*	/	/	/	/	/	ABHD5 PLIN5 conf=27*;HNF4 split-luc=5
CCC(=O)Nc1ccc(C(=O)Cn2ncc(Cl)c(Cl)c2=O)cc1	22*	/	21*	20	1	-1	16	2	37*	34*	9
N#CC(C#N)=C1C=CC=CN1/C(=C\c1ccco1)C(=O)c1ccccc1	80*	-5	23*	2	10	54*	29*	9	98*	93*	17*	ABHD5 PLIN5 conf=102*;HNF4 split-luc=110*
Cc1ccc(C2=CC(c3ccccc3)n3ncnc3N2)cc1 (configuration not stated)	52*	/	41*	-6	5	-4	9	6	-2	19	21*
CN1/C(=C\C(=O)c2ccco2)C(C)(C)c2ccccc21	4	7	8	-7	3	15	/	/	/	/	/
Cc1ccc(NC(=O)/C(CN(C)C)=N\O)cc1	13	17	24*	3	0	10	6	8	0	/	/
Cc1cc(NC(=O)c2c([N+](=O)[O-])cnn2C)no1	-9	-13	34*	0	-4	3	3	-6	0	/	/
Cc1ccc(C2C=C(c3ccc4c(c3)OCO4)Nc3ncnn32)cc1 (configuration not stated)	42*	-5	31*	5	7	1	11	13	3	34*	42*
COC(=O)CSc1nc(SC)nc2c1sc1nc(-c3ccco3)c3c(c12)CC(C)(C)OC3	3	/	-6	-1	4	6	/	/	/	/	/
O=C(CCN1C(=O)S/C(=C\c2cccs2)C1=O)Nc1nccs1	4	2	-6	1	9	-3	/	/	/	/	/
Cc1ccc(C2NC(=O)c3n[nH]c(C)c32)cc1 (configuration not stated)	/	/	/	3	-3	/	/	/	/	/	/
Cn1c(=O)c([N+](=O)[O-])c(Cl)c2ccccc21	86*	9	47*	1	18	34*	62*	7	97*	93*	27*
O=C(CSc1nnc(SCc2ccccc2)s1)N/N=C/c1ccc(C(=O)O)cc1	4	/	-2	22	0	-2	/	/	/	/	/
S=c1[nH]nc(-c2cc(-c3ccccc3)n[nH]2)n1/N=C/c1ccccc1	-1	/	8	28	3	-4	/	/	/	/	/
O=c1c2ccccc2sn1-c1ccc(F)cc1	35*	/	32*	2	84*	71*	9	0	58*	37*	2
O=C(Nc1ccc(OC(F)(F)F)cc1)c1[nH]ncc1[N+](=O)[O-]	25*	1	25*	4	-2	-3	2	8	9	20	6
Cc1c(Cl)c(=O)n2c(=O)c(Cl)c(C)n12	24*	9	26*	-5	3	5	12	14	1	37*	40*
CC(Oc1ccccc1)C(=O)Nc1ccc(S(=O)(=O)Nc2nccs2)cc1 (configuration not stated)	-8	/	-1	10	1	1	/	/	/	/	/
Fc1ccc(Br)cc1C1C=C(c2ccc(Br)cc2)Nc2ncnn21 (configuration not stated)	43*	1	21*	6	3	-5	7	10	3	1	2
N#Cc1cccc(C#N)c1NCC1CCCO1 (configuration not stated)	-8	/	2	0	2	-17	/	/	/	/	/
O=C(CN1C(=O)S/C(=C\c2ccc(O)c([N+](=O)[O-])c2)C1=O)Nc1ccc(N2CCOCC2)cc1	-9	/	-9	-1	-2	-4	/	/	/	/	/
CN(C)CCCn1c(SCC(=O)Nc2nc(-c3cccc(Br)c3)cs2)nc2ccccc2c1=O	-1	/	4	14	4	20	/	/	/	/	/
CC(=O)OCC1OC(n2ccc3ccccc32)C(OC(C)=O)C(OC(C)=O)C1OC(C)=O (configuration not stated)	-10	11	-3	-4	0	-2	/	/	/	/	/
CCOC(=O)c1c(NC(=O)COc2cccc3c2CCN(C)C3=O)sc2c1CCC2	7	-26	4	7	-1	-1	/	/	/	/	/
COc1cc(CNC(=O)c2cc(-c3cc(OC)ccc3Cl)n[nH]2)cc(OC)c1	-6	/	/	4	0	2	/	/	/	/	/
SMILES	NOD2 RIPK2 PPI	TLR4 MyD88 comp	TLR9-MyD88 inh	rCAG binder	PRMT1 inh	ABHD5 PLIN5 PPI	TLR9-MyD88 conf	BLA counter-1	TLR9 CHO tox	NOD2-RIPK2 conf	BLA counter-2	others
N#Cc1c(Nc2ccccc2)[n+]([O-])c2ccc(Cl)cc2[n+]1[O-]	-13	/	-15	4	3	0	/	/	/	/	/
CCS(=O)(=O)Nc1ccc(C(=O)c2ccccc2)cc1	8	6	22*	-2	0	-1	-6	-4	5	/	/
C1=C(c2ccccc2)Nc2ncnn2C1c1ccccc1 (configuration not stated)	35*	/	25*	0	5	8	11	12	1	1	5
CCCCCNC(=O)[C@@H]1CSC2c3ccccc3C(=O)N21 (some centres not stated)	-9	/	7	3	4	-12	/	/	/	/	/
COc1cc2c3nnc(-c4ccc(F)cc4)c-3cn(Cc3ccc(F)cc3)c2cc1OC	56*	2	24*	13	0	3	11	15	3	61*	64*
O=C1c2ccccc2NC(c2ccc(-c3cccc([N+](=O)[O-])c3)o2)N1O (configuration not stated)	3	2	22*	14	-1	5	8	7	43*	/	/
Cc1nc2c(o1)CCc1ccccc1C2N1CCN(C)CC1 (configuration not stated)	-19	-6	-4	-1	6	57*!	/	/	/	/	/	ABHD5 PLIN5 conf=40*;HNF4 split-luc=7
